The supplement of paper PMC10849652
Targets with a hit are over-represented here; the source holds about 7,900 in all. About 0.6% of all pairs of compound and target were hits. Unmarked numbers belong to inactive results.

Tests used:
Assay in all cases: log2 fold change, soluble protein after heating vs DMSO (PISA); higher = thermal stabilisation; K562 cells, 10 uM, 30 min; active = over 0.2 and 3.5 SD of the protein, either way, in both replicates (recomputed)
[1] = compound: CC1=C(C=C(C=C1)NC(=O)C2=CC(=CC=C2)N(C)C)NC(=O)C3=CC=C(C=C3)O
Outline: (§1)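 Thermal stability values are relative to control samples and come from duplicates. They are expressed as log2 fold changes. For measurement, K562 cells (2×10^6 cells/mL) received 10 μM compound for 30 min, and aliquots were heated for 3 min over 48°C-58°C, pooled, and extracted at 4°C in PBS with 0.5% NP-40. Soluble protein, the supernatant after 21,000xg for 90 min, was quantified by TMTpro 16plex LC-MS/MS with equalised channel sums.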

Nexturastat A = compound: CCCCN(Cc1ccc(C(=O)NO)cc1)C(=O)Nc1ccccc1 [Nexturastat A]
Outline: as §1

[2] = compound: CC1=NC(=CC=C1)C2=C(N=C(N2)C(C)(C)C)C3=CC4=NC=CN=C4C=C3
Outline: as §1

vemurafenib = compound: CCCS(=O)(=O)Nc1ccc(F)c(C(=O)c2c[nH]c3ncc(-c4ccc(Cl)cc4)cc23)c1F [vemurafenib]
Outline: as §1

givinostat = compound: CCN(CC)Cc1ccc2cc(COC(=O)Nc3ccc(C(=O)NO)cc3)ccc2c1 [givinostat]
Outline: as §1

[3] = compound: CC1=C(C=C(C=C1)NC(=O)C2=CC(=CC=C2)C(C)(C)C#N)NC3=CC4=C(C=C3)N=CN(C4=O)C
Outline: as §1

[4] = compound: CC1=CC=C(C=C1)SC2=C3C=C(SC3=CN=C2)C(=O)N
Outline: as §1

[5] = compound: CCCS(=O)(=O)Nc1ccc(F)c(C(=O)c2c[nH]c3ncc(Cl)cc23)c1F
Outline: as §1

[6] = compound: CCCc1cc(C)[nH]c(=O)c1CNC(=O)c1cc(-c2ccnc(N3CCN(C)CC3)c2)cc2c1cnn2C(C)C
Outline: as §1

barasertib = compound: CCN(CCCOc1ccc2c(Nc3cc(CC(=O)Nc4cccc(F)c4)[nH]n3)ncnc2c1)CCOP(=O)(O)O [barasertib]
Outline: as §1

UniProt Q5T655, sequence (Q5T655 whole entry, looked up): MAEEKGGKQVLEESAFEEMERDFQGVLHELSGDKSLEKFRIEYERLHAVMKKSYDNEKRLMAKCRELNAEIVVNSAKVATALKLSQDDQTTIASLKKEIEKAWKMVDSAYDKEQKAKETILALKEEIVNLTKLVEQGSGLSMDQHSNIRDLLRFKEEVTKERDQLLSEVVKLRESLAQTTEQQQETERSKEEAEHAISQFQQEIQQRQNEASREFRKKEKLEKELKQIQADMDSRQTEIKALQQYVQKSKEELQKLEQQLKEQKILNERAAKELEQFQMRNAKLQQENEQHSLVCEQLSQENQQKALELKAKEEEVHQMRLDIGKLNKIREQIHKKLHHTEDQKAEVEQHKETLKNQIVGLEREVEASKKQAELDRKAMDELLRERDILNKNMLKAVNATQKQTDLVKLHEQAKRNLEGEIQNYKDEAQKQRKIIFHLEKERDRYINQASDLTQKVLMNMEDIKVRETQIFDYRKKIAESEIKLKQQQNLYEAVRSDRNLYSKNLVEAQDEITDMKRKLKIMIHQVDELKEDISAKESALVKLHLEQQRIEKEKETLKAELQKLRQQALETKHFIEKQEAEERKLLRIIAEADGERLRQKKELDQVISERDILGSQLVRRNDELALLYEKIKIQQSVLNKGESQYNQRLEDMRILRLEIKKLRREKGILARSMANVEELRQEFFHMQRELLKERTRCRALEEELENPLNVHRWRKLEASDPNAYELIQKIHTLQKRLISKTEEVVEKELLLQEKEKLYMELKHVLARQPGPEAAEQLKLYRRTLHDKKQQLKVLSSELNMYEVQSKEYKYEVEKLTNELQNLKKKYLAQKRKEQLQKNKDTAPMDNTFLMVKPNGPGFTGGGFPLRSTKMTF
UniProt Q9UHN6, sequence (Q9UHN6 whole entry, looked up): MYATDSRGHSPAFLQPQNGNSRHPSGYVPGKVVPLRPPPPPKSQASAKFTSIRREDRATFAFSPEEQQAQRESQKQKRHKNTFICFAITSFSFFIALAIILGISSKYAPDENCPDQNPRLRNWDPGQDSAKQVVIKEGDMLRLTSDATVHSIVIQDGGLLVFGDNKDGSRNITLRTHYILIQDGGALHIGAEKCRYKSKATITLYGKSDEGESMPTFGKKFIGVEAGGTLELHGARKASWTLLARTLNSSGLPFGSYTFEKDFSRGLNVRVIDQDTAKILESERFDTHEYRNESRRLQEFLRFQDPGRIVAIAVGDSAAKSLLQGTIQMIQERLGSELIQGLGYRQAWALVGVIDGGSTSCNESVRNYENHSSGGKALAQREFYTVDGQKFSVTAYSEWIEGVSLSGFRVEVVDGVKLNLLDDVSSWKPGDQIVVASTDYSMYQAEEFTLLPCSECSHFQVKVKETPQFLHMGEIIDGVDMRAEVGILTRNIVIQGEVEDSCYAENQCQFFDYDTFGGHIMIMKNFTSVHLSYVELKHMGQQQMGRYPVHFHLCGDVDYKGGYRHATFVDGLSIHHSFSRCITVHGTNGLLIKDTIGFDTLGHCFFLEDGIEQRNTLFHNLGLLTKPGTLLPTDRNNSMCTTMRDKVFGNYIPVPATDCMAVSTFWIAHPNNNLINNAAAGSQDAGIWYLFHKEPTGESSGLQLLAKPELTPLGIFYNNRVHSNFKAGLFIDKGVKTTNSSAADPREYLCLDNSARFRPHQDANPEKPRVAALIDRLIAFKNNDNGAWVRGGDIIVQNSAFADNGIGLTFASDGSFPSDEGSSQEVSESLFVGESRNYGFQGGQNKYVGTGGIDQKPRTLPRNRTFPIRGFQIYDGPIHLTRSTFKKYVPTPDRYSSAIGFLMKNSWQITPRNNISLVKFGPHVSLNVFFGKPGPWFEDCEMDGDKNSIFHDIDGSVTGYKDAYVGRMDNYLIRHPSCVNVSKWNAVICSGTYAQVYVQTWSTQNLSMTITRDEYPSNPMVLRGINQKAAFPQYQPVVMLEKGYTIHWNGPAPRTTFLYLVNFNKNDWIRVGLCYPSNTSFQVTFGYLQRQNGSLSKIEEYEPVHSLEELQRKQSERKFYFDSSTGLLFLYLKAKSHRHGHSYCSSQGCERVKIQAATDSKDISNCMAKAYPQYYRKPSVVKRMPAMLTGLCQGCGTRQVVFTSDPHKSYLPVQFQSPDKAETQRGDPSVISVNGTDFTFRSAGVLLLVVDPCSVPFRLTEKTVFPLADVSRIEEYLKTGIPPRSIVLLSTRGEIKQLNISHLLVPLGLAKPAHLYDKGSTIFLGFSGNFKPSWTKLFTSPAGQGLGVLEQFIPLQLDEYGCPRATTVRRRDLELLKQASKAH
UniProt O75503, sequence (O75503 whole entry, looked up): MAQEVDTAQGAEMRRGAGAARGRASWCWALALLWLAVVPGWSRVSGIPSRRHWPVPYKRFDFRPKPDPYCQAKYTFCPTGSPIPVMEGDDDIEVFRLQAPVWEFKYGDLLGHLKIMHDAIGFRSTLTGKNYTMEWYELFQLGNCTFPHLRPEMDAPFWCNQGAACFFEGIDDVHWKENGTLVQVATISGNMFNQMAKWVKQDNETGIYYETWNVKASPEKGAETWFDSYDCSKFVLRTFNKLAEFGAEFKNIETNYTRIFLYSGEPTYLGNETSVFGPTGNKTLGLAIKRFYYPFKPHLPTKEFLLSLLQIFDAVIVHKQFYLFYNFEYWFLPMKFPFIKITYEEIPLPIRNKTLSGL
UniProt P51795, sequence (P51795 whole entry, looked up): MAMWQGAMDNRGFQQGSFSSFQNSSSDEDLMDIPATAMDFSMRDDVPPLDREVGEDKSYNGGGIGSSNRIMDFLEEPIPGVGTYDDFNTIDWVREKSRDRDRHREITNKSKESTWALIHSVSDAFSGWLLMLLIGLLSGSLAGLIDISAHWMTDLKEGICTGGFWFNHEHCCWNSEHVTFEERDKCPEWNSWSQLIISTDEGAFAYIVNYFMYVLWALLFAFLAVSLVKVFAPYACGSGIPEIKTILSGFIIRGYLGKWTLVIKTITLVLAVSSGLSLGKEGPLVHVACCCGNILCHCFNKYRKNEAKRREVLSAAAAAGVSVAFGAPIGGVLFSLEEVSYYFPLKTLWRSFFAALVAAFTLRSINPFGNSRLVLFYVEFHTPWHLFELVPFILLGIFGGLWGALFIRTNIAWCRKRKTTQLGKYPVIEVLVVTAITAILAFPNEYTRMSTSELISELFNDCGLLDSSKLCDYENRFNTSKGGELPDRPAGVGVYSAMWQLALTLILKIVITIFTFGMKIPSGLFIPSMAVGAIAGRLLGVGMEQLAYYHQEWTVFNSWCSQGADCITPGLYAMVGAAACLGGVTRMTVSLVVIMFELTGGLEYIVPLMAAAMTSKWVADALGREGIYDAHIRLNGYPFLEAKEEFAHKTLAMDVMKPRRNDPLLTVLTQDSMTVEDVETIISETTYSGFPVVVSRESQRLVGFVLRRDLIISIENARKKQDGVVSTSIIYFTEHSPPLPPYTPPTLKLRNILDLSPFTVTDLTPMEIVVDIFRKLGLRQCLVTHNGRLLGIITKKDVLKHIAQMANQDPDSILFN
UniProt P30281, sequence (P30281 whole entry, looked up): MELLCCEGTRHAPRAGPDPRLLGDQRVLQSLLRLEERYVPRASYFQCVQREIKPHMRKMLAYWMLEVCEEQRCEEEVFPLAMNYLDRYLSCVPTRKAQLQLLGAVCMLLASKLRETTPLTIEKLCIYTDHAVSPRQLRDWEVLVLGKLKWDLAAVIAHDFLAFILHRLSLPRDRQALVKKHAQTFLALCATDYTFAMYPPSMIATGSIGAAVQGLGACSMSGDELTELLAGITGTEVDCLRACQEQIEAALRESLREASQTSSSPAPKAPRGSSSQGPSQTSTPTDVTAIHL
UniProt A8MTT3, sequence (A8MTT3 whole entry, looked up): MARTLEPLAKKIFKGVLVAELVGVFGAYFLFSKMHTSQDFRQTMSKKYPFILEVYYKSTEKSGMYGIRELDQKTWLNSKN
UniProt P55210, sequence (P55210 whole entry, looked up): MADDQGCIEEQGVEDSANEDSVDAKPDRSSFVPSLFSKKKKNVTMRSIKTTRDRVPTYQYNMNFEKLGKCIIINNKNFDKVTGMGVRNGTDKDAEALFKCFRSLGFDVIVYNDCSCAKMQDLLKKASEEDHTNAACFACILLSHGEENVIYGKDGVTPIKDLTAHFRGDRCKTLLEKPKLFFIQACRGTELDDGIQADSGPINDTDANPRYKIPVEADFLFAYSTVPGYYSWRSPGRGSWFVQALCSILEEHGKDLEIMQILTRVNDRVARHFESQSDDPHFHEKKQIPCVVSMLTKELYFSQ
UniProt Q15417, sequence (Q15417 whole entry, looked up): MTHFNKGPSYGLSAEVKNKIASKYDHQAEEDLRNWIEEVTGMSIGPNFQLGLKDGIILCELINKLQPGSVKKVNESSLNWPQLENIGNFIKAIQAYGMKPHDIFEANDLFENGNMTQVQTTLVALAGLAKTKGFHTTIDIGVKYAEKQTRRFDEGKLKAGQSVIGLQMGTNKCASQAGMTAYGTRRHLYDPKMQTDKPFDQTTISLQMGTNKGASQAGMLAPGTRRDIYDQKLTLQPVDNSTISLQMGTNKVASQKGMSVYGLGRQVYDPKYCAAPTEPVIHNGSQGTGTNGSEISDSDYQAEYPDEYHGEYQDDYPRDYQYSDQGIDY
UniProt Q96GV9, sequence (Q96GV9 whole entry, looked up): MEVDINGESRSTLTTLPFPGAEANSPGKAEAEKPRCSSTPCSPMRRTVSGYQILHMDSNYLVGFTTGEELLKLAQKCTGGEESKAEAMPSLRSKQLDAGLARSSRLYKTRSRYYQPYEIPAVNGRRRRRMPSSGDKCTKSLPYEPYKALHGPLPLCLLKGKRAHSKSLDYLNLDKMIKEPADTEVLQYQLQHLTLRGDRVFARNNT
UniProt P34810, sequence (P34810 whole entry, looked up): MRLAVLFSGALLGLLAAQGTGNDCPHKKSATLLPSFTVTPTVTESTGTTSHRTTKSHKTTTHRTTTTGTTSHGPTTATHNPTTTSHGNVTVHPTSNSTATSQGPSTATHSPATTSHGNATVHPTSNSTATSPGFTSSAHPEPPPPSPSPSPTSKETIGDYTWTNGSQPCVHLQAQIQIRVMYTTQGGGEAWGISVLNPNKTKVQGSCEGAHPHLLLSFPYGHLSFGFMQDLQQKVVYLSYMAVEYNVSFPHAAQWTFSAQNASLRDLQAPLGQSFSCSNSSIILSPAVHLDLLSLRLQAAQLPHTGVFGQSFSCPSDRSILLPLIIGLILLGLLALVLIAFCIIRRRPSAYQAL

Target | log2 fold change [1] | log2 fold change (Nexturastat A) | log2 fold change [2] | log2 fold change (vemurafenib) | log2 fold change (givinostat) | log2 fold change [3] | log2 fold change [4] | log2 fold change [5] | log2 fold change [6] | log2 fold change (barasertib)
CCDC187, A0A1W2PQX5 | -0.105 | 0.003 | – | – | – | – | – | – | – | –
CLCN5 isoform 2 (UniProt P51795) | 0.052 | – | -0.016 | 0.029 | 0.022 | – | – | – | – | –
CEP128 (UniProt Q6ZU80) | – | – | -0.188 | -0.1 | – | -0.043 | 0.006 | -0.118 | -0.422 | 0.098
CD84 (UniProt Q9UIB8) | – | 0.096 | – | – | 0.006 | -0.181 | – | – | – | –
CLASP2 (UniProt O75122) | -0.286 | – | 0.065 | – | 0.031 | – | -0.103 | -0.068 | -0.017 | 0.031
CKS2 (UniProt P33552) | – | – | – | – | – | – | -0.031 | 0.039 | -0.077 | 0.045
CRLS1 (UniProt Q9UJA2) | – | – | -0.014 | 0.033 | -0.108 | 0.337 (active) | 0.064 | 0.117 | -0.074 | –
CLPTM1L (UniProt G5E9Z2) | – | -0.466 | – | 0.055 | – | 0.122 | – | – | -0.035 | -0.076
CASP7 isoform 3 (UniProt P55210) | – | 0.255 | – | – | -0.005 | – | – | – | – | -0.249
CA1 (UniProt E5RIF9) | – | -0.413 | – | -0.383 | – | – | – | – | – | -0.004
CPNE5 (UniProt Q9HCH3) | – | – | – | – | -0.005 | – | – | – | – | –
CS (UniProt F8VU34) | – | – | – | – | – | – | – | – | – | -0.024
COMMD3-BMI1 (UniProt R4GMX3) | – | 0.03 | – | – | – | -0.002 | -0.126 | -0.426 (active) | – | –
CRMP1 isoform 2 (UniProt Q14194) | – | – | – | -0.026 | -0.19 | 0.089 | – | – | – | 0.035
CNRIP1 (UniProt Q96F85) | 0.073 | -0.206 | – | – | 0.106 | – | 0.023 | -0.075 | -0.087 | –
CCDC82 (UniProt Q8N4S0) | -0.027 | 0.043 | -0.103 | 0.015 | -0.074 | – | -0.007 | 0.055 | -0.035 | 0.073
CASK (UniProt O14936) | – | – | -0.091 | – | -0.06 | – | – | – | – | –
CDK2AP2 (UniProt O75956) | -0.14 | 0.022 | 0.021 | – | -0.154 | – | – | – | -0.065 | -0.029

Target | log2 fold change [1] | log2 fold change (Nexturastat A) | log2 fold change [2] | log2 fold change (vemurafenib) | log2 fold change (givinostat) | log2 fold change [3] | log2 fold change [4] | log2 fold change [5] | log2 fold change [6] | log2 fold change (barasertib)
CARD9 (UniProt Q9H257) | -0.15 | – | 0.052 | – | -0.106 | – | – | – | – | –
CAV2 (UniProt P51636) | – | – | 0.078 | – | 0.137 | -0.164 | -0.018 | 0.087 | 0.001 | 0.175
CNN3 (UniProt Q15417) | – | 0.015 | – | 0.034 | 0.073 | 0.014 | 0.064 | 0.07 | -0.018 | 0.047
CNN1 (UniProt P51911) | – | -0.029 | – | 0.056 | – | -0.068 | -0.1 | -0.042 | -0.012 | –
CLINT1 (UniProt Q14677) | – | 0.259 | -0.007 | 0.051 | – | – | – | – | -0.017 | 0.017
C5orf30 (UniProt Q96GV9) | – | -0.186 | – | – | – | – | -0.126 | 0.103 | – | –
CFAP47 (UniProt Q6ZTR5) | – | -0.041 | – | -0.11 | – | – | -0.159 | -0.106 | – | -0.035
CLN3 (UniProt Q13286) | 0.004 | -0.039 | -0.093 | 0.147 | 0.02 | – | -0.025 | -0.119 | -0.09 | -0.027
CSNK1A1 isoform 3 (UniProt P48729) | – | – | – | – | – | – | -0.08 | 0.227 | -0.035 | -0.089
CEMIP2 (UniProt Q9UHN6) | 0.043 | 0.02 | 0.033 | -0.045 | -0.052 | – | 0.592 (active) | -0.1 | -0.168 | -0.012
CEBPZOS (UniProt A8MTT3) | -0.015 | – | -0.016 | 0.065 | -0.029 | – | 0.027 | 0.132 | -0.069 | 0.059
CLN5 (UniProt O75503) | – | 0.012 | 0.068 | – | -0.17 | 0.031 | 0.058 | 0.104 | -0.54 | 0.06
CCNL1 (UniProt Q9UK58) | – | – | – | – | 0.156 | – | – | – | -0.317 | –
CNOT4 isoform 9 (UniProt O95628) | -0.034 | – | 0.017 | -0.059 | 0.053 | – | 0.003 | 0.006 | -0.171 | 0.015
CD68 (UniProt P34810) | – | – | – | – | -0.091 | 0.037 | – | – | -0.06 | -0.313
CCND3 (UniProt P30281) | 0.046 | -0.004 | – | -0.077 | 0.021 | – | 0.063 | -0.028 | -0.062 | 0.079
CFAP58 (UniProt Q5T655) | 0.185 | – | – | – | – | – | 0.07 | -0.175 | -0.219 | –
CREB3L2 (UniProt Q70SY1) | 0.085 | 0.706 (active) | -0.23 | -0.036 | 0.436 | – | – | – | 0.154 | 0.081
